Measured values taken from the supplement of paper PMC4466140.

Each binder was assayed against AgAbp1 (assay: SPOT peptide array binding signal intensity (averaged, normalized) (arbitrary units (background-subtracted, floor 0; scale differs between SH3 domains)); higher = stronger binding of the SH3 domain to the peptide).
Procedure: (§1)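 GST-tagged SH3 domains from S. cerevisiae (Sc), A. gossypii (Ag), C. albicans (Ca) and S. pombe (Sp) were incubated at 10 ug/ml overnight at 4 C on cellulose SPOT membranes carrying 292 synthetic 15-mer peptides mined from the S. cerevisiae proteome (cysteines replaced by serines). Binding was detected with anti-GST antibody, HRP secondary and chemiluminescence, quantified with Genespotter, and reported as normalized spot intensities averaged over biological replicates.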

Binder | SPOT peptide array binding signal intensity
NNNKMRPHLPPLSSG | 47.5

These binders were tested against AgBbc1 in the same assay as above.
Procedure: as §1

Binder | SPOT peptide array binding signal intensity
NNNKMRPHLPPLSSG | 1.5

The binders below were run against AgBem1-D1 in the same assay as above.
Procedure: as §1

Binder | SPOT peptide array binding signal intensity
NNNKMRPHLPPLSSG | 288

What follows are binders tested against AgBzz1-D1 in the same assay as above.
Procedure: as §1

Binder | SPOT peptide array binding signal intensity
NNNKMRPHLPPLSSG | 12

The binders below were run against AgBzz1-D2 in the same assay as above.
Procedure: as §1

Binder | SPOT peptide array binding signal intensity
NNNKMRPHLPPLSSG | 9

What follows are binders tested against AgCyk3 in the same assay as above.
Procedure: as §1

Binder | SPOT peptide array binding signal intensity
NNNKMRPHLPPLSSG | ≤ 0

These binders were tested against AgFus1 in the same assay as above.
Procedure: as §1

Binder | SPOT peptide array binding signal intensity
NNNKMRPHLPPLSSG | 386

What follows are binders tested against AgHof1 in the same assay as above.
Procedure: as §1

Binder | SPOT peptide array binding signal intensity
NNNKMRPHLPPLSSG | 291

What follows are binders tested against AgHse1 in the same assay as above.
Procedure: as §1

Binder | SPOT peptide array binding signal intensity
NNNKMRPHLPPLSSG | 932

The binders below were run against AgLsb1 in the same assay as above.
Procedure: as §1

Binder | SPOT peptide array binding signal intensity
NNNKMRPHLPPLSSG | 1.25

The binders below were run against AgLsb4 in the same assay as above.
Procedure: as §1

Binder | SPOT peptide array binding signal intensity
NNNKMRPHLPPLSSG | 34.5

Each binder was assayed against AgMyo5 in the same assay as above.
Procedure: as §1

Binder | SPOT peptide array binding signal intensity
NNNKMRPHLPPLSSG | ≤ 0

What follows are binders tested against AgNbp2 in the same assay as above.
Procedure: as §1

Binder | SPOT peptide array binding signal intensity
NNNKMRPHLPPLSSG | 513

These binders were tested against AgRvs167 in the same assay as above.
Procedure: as §1

Binder | SPOT peptide array binding signal intensity
NNNKMRPHLPPLSSG | 3.5

What follows are binders tested against AgSho1 in the same assay as above.
Procedure: as §1

Binder | SPOT peptide array binding signal intensity
NNNKMRPHLPPLSSG | 559

Each binder was assayed against AgSla1-D1-D2 in the same assay as above.
Procedure: as §1

Binder | SPOT peptide array binding signal intensity
NNNKMRPHLPPLSSG | ≤ 0

These binders were tested against AgSla1-D3 in the same assay as above.
Procedure: as §1

Binder | SPOT peptide array binding signal intensity
NNNKMRPHLPPLSSG | 0.5

The binders below were run against CaAbp1-D1 in the same assay as above.
Procedure: as §1

Binder | SPOT peptide array binding signal intensity
NNNKMRPHLPPLSSG | 613

These binders were tested against CaAbp1-D2 in the same assay as above.
Procedure: as §1

Binder | SPOT peptide array binding signal intensity
NNNKMRPHLPPLSSG | 330

These binders were tested against CaBbc1 in the same assay as above.
Procedure: as §1

Binder | SPOT peptide array binding signal intensity
NNNKMRPHLPPLSSG | 55.9

What follows are binders tested against CaBem1-D1 in the same assay as above.
Procedure: as §1

Binder | SPOT peptide array binding signal intensity
NNNKMRPHLPPLSSG | 264

Each binder was assayed against CaBzz1-D1 in the same assay as above.
Procedure: as §1

Binder | SPOT peptide array binding signal intensity
NNNKMRPHLPPLSSG | 85.8

Each binder was assayed against CaBzz1-D2 in the same assay as above.
Procedure: as §1

Binder | SPOT peptide array binding signal intensity
NNNKMRPHLPPLSSG | 49.8

These binders were tested against CaCyk3 in the same assay as above.
Procedure: as §1

Binder | SPOT peptide array binding signal intensity
NNNKMRPHLPPLSSG | 4

What follows are binders tested against CaFus1 in the same assay as above.
Procedure: as §1

Binder | SPOT peptide array binding signal intensity
NNNKMRPHLPPLSSG | 1790

These binders were tested against CaHof1 in the same assay as above.
Procedure: as §1

Binder | SPOT peptide array binding signal intensity
NNNKMRPHLPPLSSG | ≤ 0

These binders were tested against CaHse1 in the same assay as above.
Procedure: as §1

Binder | SPOT peptide array binding signal intensity
NNNKMRPHLPPLSSG | 487

What follows are binders tested against CaLsb1 in the same assay as above.
Procedure: as §1

Binder | SPOT peptide array binding signal intensity
NNNKMRPHLPPLSSG | 3.75

Each binder was assayed against CaLsb4 in the same assay as above.
Procedure: as §1

Binder | SPOT peptide array binding signal intensity
NNNKMRPHLPPLSSG | 728

What follows are binders tested against CaMyo5 in the same assay as above.
Procedure: as §1

Binder | SPOT peptide array binding signal intensity
NNNKMRPHLPPLSSG | 36.2

Each binder was assayed against CaNbp2 in the same assay as above.
Procedure: as §1

Binder | SPOT peptide array binding signal intensity
NNNKMRPHLPPLSSG | 1410

The binders below were run against CaRvs167 in the same assay as above.
Procedure: as §1

Binder | SPOT peptide array binding signal intensity
NNNKMRPHLPPLSSG | 53.7

These binders were tested against CaRvs167-3 in the same assay as above.
Procedure: as §1

Binder | SPOT peptide array binding signal intensity
NNNKMRPHLPPLSSG | 4

The binders below were run against CaSho1 in the same assay as above.
Procedure: as §1

Binder | SPOT peptide array binding signal intensity
NNNKMRPHLPPLSSG | 1520

These binders were tested against CaSla1-D1-D2 in the same assay as above.
Procedure: as §1

Binder | SPOT peptide array binding signal intensity
NNNKMRPHLPPLSSG | 396

What follows are binders tested against CaSla1-D3 in the same assay as above.
Procedure: as §1

Binder | SPOT peptide array binding signal intensity
NNNKMRPHLPPLSSG | 109

Each binder was assayed against ScAbp1 in the same assay as above.
Procedure: as §1

Binder | SPOT peptide array binding signal intensity
NNNKMRPHLPPLSSG | 256

These binders were tested against ScBbc1 in the same assay as above.
Procedure: as §1

Binder | SPOT peptide array binding signal intensity
NNNKMRPHLPPLSSG | ≤ 0

Each binder was assayed against ScBem1-D1 in the same assay as above.
Procedure: as §1

Binder | SPOT peptide array binding signal intensity
NNNKMRPHLPPLSSG | ≤ 0

What follows are binders tested against ScBzz1-D1 in the same assay as above.
Procedure: as §1

Binder | SPOT peptide array binding signal intensity
NNNKMRPHLPPLSSG | ≤ 0

What follows are binders tested against ScBzz1-D2 in the same assay as above.
Procedure: as §1

Binder | SPOT peptide array binding signal intensity
NNNKMRPHLPPLSSG | ≤ 0

What follows are binders tested against ScCyk3 in the same assay as above.
Procedure: as §1

Binder | SPOT peptide array binding signal intensity
NNNKMRPHLPPLSSG | 2.25

These binders were tested against ScFus1 in the same assay as above.
Procedure: as §1

Binder | SPOT peptide array binding signal intensity
NNNKMRPHLPPLSSG | 424

The binders below were run against ScHof1 in the same assay as above.
Procedure: as §1

Binder | SPOT peptide array binding signal intensity
NNNKMRPHLPPLSSG | 267

The binders below were run against ScHse1 in the same assay as above.
Procedure: as §1

Binder | SPOT peptide array binding signal intensity
NNNKMRPHLPPLSSG | 1820

Each binder was assayed against ScLsb1 in the same assay as above.
Procedure: as §1

Binder | SPOT peptide array binding signal intensity
NNNKMRPHLPPLSSG | 27.2

What follows are binders tested against ScLsb2 in the same assay as above.
Procedure: as §1

Binder | SPOT peptide array binding signal intensity
NNNKMRPHLPPLSSG | 0.5

The binders below were run against ScLsb3 in the same assay as above.
Procedure: as §1

Binder | SPOT peptide array binding signal intensity
NNNKMRPHLPPLSSG | 357

Each binder was assayed against ScLsb4 in the same assay as above.
Procedure: as §1

Binder | SPOT peptide array binding signal intensity
NNNKMRPHLPPLSSG | 163

These binders were tested against ScMyo3 in the same assay as above.
Procedure: as §1

Binder | SPOT peptide array binding signal intensity
NNNKMRPHLPPLSSG | 10.5

What follows are binders tested against ScMyo5 in the same assay as above.
Procedure: as §1

Binder | SPOT peptide array binding signal intensity
NNNKMRPHLPPLSSG | 2

These binders were tested against ScNbp2 in the same assay as above.
Procedure: as §1

Binder | SPOT peptide array binding signal intensity
NNNKMRPHLPPLSSG | 710

The binders below were run against ScPex13 in the same assay as above.
Procedure: as §1

Binder | SPOT peptide array binding signal intensity
NNNKMRPHLPPLSSG | 116

What follows are binders tested against ScRvs167 in the same assay as above.
Procedure: as §1

Binder | SPOT peptide array binding signal intensity
NNNKMRPHLPPLSSG | 55.6

What follows are binders tested against ScSho1 in the same assay as above.
Procedure: as §1

Binder | SPOT peptide array binding signal intensity
NNNKMRPHLPPLSSG | 1410

Each binder was assayed against ScSla1-D1-D2 in the same assay as above.
Procedure: as §1

Binder | SPOT peptide array binding signal intensity
NNNKMRPHLPPLSSG | 156

These binders were tested against ScSla1-D3 in the same assay as above.
Procedure: as §1

Binder | SPOT peptide array binding signal intensity
NNNKMRPHLPPLSSG | 224

Each binder was assayed against SpAbp1-D1 in the same assay as above.
Procedure: as §1

Binder | SPOT peptide array binding signal intensity
NNNKMRPHLPPLSSG | 323

The binders below were run against SpBbc1 in the same assay as above.
Procedure: as §1

Binder | SPOT peptide array binding signal intensity
NNNKMRPHLPPLSSG | 1

Each binder was assayed against SpBzz1-D1 in the same assay as above.
Procedure: as §1

Binder | SPOT peptide array binding signal intensity
NNNKMRPHLPPLSSG | 354

What follows are binders tested against SpBzz1-D2 in the same assay as above.
Procedure: as §1

Binder | SPOT peptide array binding signal intensity
NNNKMRPHLPPLSSG | 6.38

The binders below were run against SpCyk3 in the same assay as above.
Procedure: as §1

Binder | SPOT peptide array binding signal intensity
NNNKMRPHLPPLSSG | 1.75

Each binder was assayed against SpHof1 in the same assay as above.
Procedure: as §1

Binder | SPOT peptide array binding signal intensity
NNNKMRPHLPPLSSG | 9.5

Each binder was assayed against SpHof1-2 in the same assay as above.
Procedure: as §1

Binder | SPOT peptide array binding signal intensity
NNNKMRPHLPPLSSG | 78.8

These binders were tested against SpHof1-3 in the same assay as above.
Procedure: as §1

Binder | SPOT peptide array binding signal intensity
NNNKMRPHLPPLSSG | 552

Each binder was assayed against SpHse1 in the same assay as above.
Procedure: as §1

Binder | SPOT peptide array binding signal intensity
NNNKMRPHLPPLSSG | 1170

These binders were tested against SpLsb1 in the same assay as above.
Procedure: as §1

Binder | SPOT peptide array binding signal intensity
NNNKMRPHLPPLSSG | 3.38

The binders below were run against SpLsb4 in the same assay as above.
Procedure: as §1

Binder | SPOT peptide array binding signal intensity
NNNKMRPHLPPLSSG | 904

These binders were tested against SpMyo1 in the same assay as above.
Procedure: as §1

Binder | SPOT peptide array binding signal intensity
NNNKMRPHLPPLSSG | 28.1

What follows are binders tested against SpNbp2 in the same assay as above.
Procedure: as §1

Binder | SPOT peptide array binding signal intensity
NNNKMRPHLPPLSSG | 460

These binders were tested against SpPex13 in the same assay as above.
Procedure: as §1

Binder | SPOT peptide array binding signal intensity
NNNKMRPHLPPLSSG | 92.5

Each binder was assayed against SpRvs167 in the same assay as above.
Procedure: as §1

Binder | SPOT peptide array binding signal intensity
NNNKMRPHLPPLSSG | 119

These binders were tested against SpSla1-D1-D2 in the same assay as above.
Procedure: as §1

Binder | SPOT peptide array binding signal intensity
NNNKMRPHLPPLSSG | ≤ 0

These binders were tested against SpSla1-D3 in the same assay as above.
Procedure: as §1

Binder | SPOT peptide array binding signal intensity
NNNKMRPHLPPLSSG | 64.5
